Screens (PubChem)
Sampled rows, rich in hits. Any-hit rate of the full collection: about 18%.
TDP1 cell CPT: qHTS for Inhibitors of human tyrosyl-DNA phosphodiesterase 1 (TDP1): qHTS in cells in presence of CPT | Potency, µM (highest dose often 46.2 µM), inactives show at the highest dose activity change, negative = growth inhibition, usual class: inhibitors | chicken DT40 Tdp1-/-;hTDP1 cells + 20 nM CPT, ATP luminescence, 48 h | hit rate 12% among 420,000; also: nearly all actives have a fitted effect of over 55% in size
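Chicken DT40 Tdp1-/- cells complemented with human TDP1, 400 cells/well, exposed to compounds plus 20 nM camptothecin for at least 48 h at 37 C; viability read as ATP content by CellTiter-Glo luminescence.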
PLK1 PBD inh: qHTS for Inhibitors of PLK1-PDB (polo-like kinase 1 - polo-box domain): Primary Screen. Plk1 PBD binding of FITC phosphopeptide, fluorescence polarization. Potency, µM, without a hit: max response, negative = inhibition, most hits filed as inhibitors. hit rate 2.8% among 360,000; also: series mostly up to about 57 µM; nearly all actives have a fitted effect of over 65% in size
Target sequence (P53350 whole entry, looked up, the tested form may be a part): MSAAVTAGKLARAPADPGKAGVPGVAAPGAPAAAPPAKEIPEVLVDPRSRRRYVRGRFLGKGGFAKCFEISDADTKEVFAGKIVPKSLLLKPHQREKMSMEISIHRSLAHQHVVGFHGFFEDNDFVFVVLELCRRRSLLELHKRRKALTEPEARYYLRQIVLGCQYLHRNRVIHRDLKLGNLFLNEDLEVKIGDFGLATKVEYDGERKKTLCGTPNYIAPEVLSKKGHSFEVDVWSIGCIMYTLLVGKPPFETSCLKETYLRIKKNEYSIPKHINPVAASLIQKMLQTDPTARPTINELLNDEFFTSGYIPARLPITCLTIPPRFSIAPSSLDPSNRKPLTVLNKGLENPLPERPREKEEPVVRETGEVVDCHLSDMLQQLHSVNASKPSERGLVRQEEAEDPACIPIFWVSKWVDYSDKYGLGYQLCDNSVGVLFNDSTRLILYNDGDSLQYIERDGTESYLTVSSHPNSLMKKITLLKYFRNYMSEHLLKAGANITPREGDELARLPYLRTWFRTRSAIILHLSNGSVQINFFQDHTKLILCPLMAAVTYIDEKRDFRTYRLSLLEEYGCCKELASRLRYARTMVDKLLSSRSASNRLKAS
DT40 TDP1 no CPT: qHTS for Inhibitors of human tyrosyl-DNA phosphodiesterase 1 (TDP1): qHTS in cells in absence of CPT. DT40 Tdp1-/- hTDP1 cells, no CPT, ATP luminescence, 48 h. AID 686978, 2013. hit rate 15% among 420,000. Potency, µM (doses to about 46.2 µM), for the others: at the highest dose activity change, negative = growth inhibition, usual class: inhibitors; also: nearly all actives have a fitted effect of over 55% in size
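Growth kinetics read by CellTiter-Glo luminescence after ≥48 hr at 37 °C. Cells: DT40 Tdp1-/- stably carrying human TDP1, 400 per well, compound exposure in the absence of CPT (DMSO vehicle).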
VDR inhibitor: Inhibitors of the vitamin D receptor (VDR): qHTS. Vitamin D3 receptor (Homo sapiens), P11473. VDR-SRC2-3 peptide fluorescence polarization, 2 h. Potency, µM, for the others: max response, negative = inhibition, hits mostly inhibitors. hit rate 0.93% among 400,000
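Two reagent solutions held at 4 deg C in the dark were dispensed, compounds pinned at 23 nl, and the mixture incubated 2 h at room temperature. Read-out: fluorescence polarization of VDR–SRC2-3 peptide binding.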
TDP1 block: qHTS Assay for Inhibitors of Tyrosyl-DNA Phosphodiesterase (TDP1). Potency, µM (titrated, usually from 130 µM), for the others: top-dose activity change, negative = inhibition, most hits filed as inhibitors. AID 485290, 2010. Tyrosyl-DNA phosphodiesterase 1 (Homo sapiens), Q9NUW8. hit rate 0.28% among 350,000. recombinant TDP1, AlphaScreen DNA substrate cleavage; also: nearly all actives have a fitted effect of over 40% in size
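Compounds were preincubated with Tdp1 (1 nM final) for 15 min at room temperature before substrate (15 nM final) started a 5 min reaction; beads (10 ug/ml final) were then added for 10 min before AlphaScreen detection.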
KAT2A inh: qHTS Assay for Inhibitors of GCN5L2; Histone acetyltransferase KAT2A (Homo sapiens), Q92830; GCN5L2 HAT assay, ThioGlo1 CoA-SH fluorescence; Potency, µM (top dose mostly 58.9 µM), without a hit: top-dose activity change, negative = inhibition, usual class: inhibitors; hit rate 0.21% among 390,000; AID 504327, 2011
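Titration-based screen in which CoA formation is detected via maleimide probe ThioGlo1 (50uM) turning fluorescent on thiol reaction; substrates H3(1-25) 75uM and acetyl-CoA 70uM, GCN5L2 20nM, 20 min incubation at room temperature.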
* hit, by the source's call; ? = inconclusive; · = no result given; [ ] = dose if it differs, or a comment. Calls follow the shape of the dose curve; as a rule, active = well fitted curve in the direction sought with a large enough effect; inconclusive = small, poorly fitted or top-dose-only effect, or another doubt; inactive = no such curve, though single readings can be large; an effect the other way counts as inactive or inconclusive. % is scaled to controls: 0 for no effect and ±100 for the full control effect; potency is read from the fitted curve at half-maximal effect.

SMILES	TDP1 cell CPT	PLK1 PBD inh	DT40 TDP1 no CPT	VDR inhibitor	TDP1 block	KAT2A inh
COC(=O)NCC12CC3CC(C1)CC(CNC(=O)OC)(C3)C2	-28%	12µM*	-26%	-3%	2%	1%
Cc1[nH]c2ccccc2c1CCN(Cc1cccs1)C(=S)Nc1ccccc1	?	-4%	?	?	6%	-10%
O=C(CS(=O)(=O)c1ccccc1)c1ccc2c(c1)OCCO2	15µM*	?	18µM*	0%	7%	-9%
C=CCn1c(SCC(=O)c2ccc(O)c(O)c2)nnc1-c1cccc(OC)c1	15µM*	-1%	15µM*	-12%	-1%	-29%
Cc1cccc(C(=O)OCC(=O)c2csc(N3CCCCC3)n2)c1[N+](=O)[O-]	?	-15%	?	0%	-4%	-26%
C=CCc1cccc2cc(C(=O)Nc3ccc(F)cc3)c(=O)oc12	2%	-12%	4%	-5%	3%	-1%
COc1cc(C=C(c2nc3ccccc3s2)c2nc3ccccc3s2)cc(OC)c1O	23µM*	-6%	?	5%	8%	-10%
CCCn1c(CCC(=O)Nc2cccc(CC)c2)nc2cccnc21	16µM*	·	?	-17%	4%	1%
COc1cccc(CN(c2ccccc2C(=O)O)S(=O)(=O)c2ccc(C)cc2)c1	2%	1%	-7%	-23%	·	·
COCCn1c(=O)c(-c2ccc(F)c(F)c2)nc2cncnc21	-4%	·	-4%	-7%	·	-5%
Fc1ccc(-c2nc(-c3c[nH]c4ccccc34)cs2)cc1	-30%	·	-17%	·	·	·
COc1ccc(-c2nnc(N3CCC(C)CC3)c3ccccc23)cc1	?	-5%	16µM*	-12%	-8%	2%
COc1ccccc1-c1ccc(C(=O)N2CCC(N3CCc4ccccc4C3)CC2)c(N(C)CC2COCCO2)n1 (stereo not drawn)	-2%[9.04 µM]	·	-5%	·	·	·
COc1ccccc1OCC(=O)/C=C1/N(C)c2ccccc2C1(C)C	16µM*	10%	21µM*	12%	-8%	-14%
CO[C@@H]1/C=C\CC(=O)N[C@@H](C)C(=O)OC[C@@H](OC)[C@H](C)CCCC(=O)OC[C@H]1C	·	·	·	·	3%[21 µM]	·
Cc1ccc2nc(-c3ccccc3)cc(C(=O)N3CCN(c4ccccc4O)CC3)c2c1	?	-1%	?	3%	6%[0.505 µM]	-2%
COc1ccccc1-c1cc2c(c3c1ccn3C)C1CCC2C1 (stereo not drawn)	?	-8%	?	·	·	·
CC(C)CN(C(=O)COC(=O)Cc1c[nH]c2ccccc12)C1CCS(=O)(=O)C1 (stereo not drawn)	?	27µM*	-7%	7%	0%	3%
CC(=O)Nc1cc(-c2cccc(N)c2)cn2c(-c3ccc(C(C)=O)cc3)cnc12	?	-4%	10µM*	·	·	·
Cc1c(C(=O)NCC(C)(C)N2CCOCC2)cnn1-c1ncc2c(n1)-c1ccccc1CC2	?	·	-27%	·	·	·
CC(C)Oc1ccc(S(=O)(=O)N2CCOCC2)cc1NC(=O)C1CCC1	-2%	-6%	-5%	0%	-10%[0.505 µM]	3%
CCOc1ccccc1CNS(=O)(=O)c1ccc(-c2coc(C)n2)cc1	16µM*	·	16µM*	-4%	2%	-6%
O=C(CSc1ncnc2ccccc12)Nc1cc(S(=O)(=O)N2CCCCC2)ccc1Cl	?	7%	26µM*	-8%	5%	-4%
CSc1ccccc1CNc1nc(NCC2CC2)nc2ccsc12	15µM*	4%	21µM*	·	·	·
CCCC[C@H](NC(=O)[C@H](CO)NC(=O)[C@H](Cc1ccc(O)cc1)NC(=O)[C@H](CO)NC(C)=O)C(=O)N[C@@H](CCC(=O)O)C(=O)N[C@@H](Cc1cnc[nH]1)C(=O)N[C@H](Cc1ccccc1)C(=O)N[C@@H](CCCNC(=N)N)C(=O)N[C@@H](Cc1c[nH]c2ccccc12)C(=O)NCC(=O)N[C@@H](CCCCN)C(=O)N1CCC[C@H]1C(=O)N[C@H](C(N)=O)C(C)C	·	·	·	1%	14%	-3%
SMILES	TDP1 cell CPT	PLK1 PBD inh	DT40 TDP1 no CPT	VDR inhibitor	TDP1 block	KAT2A inh
O=C(NCCN1CCCCC1)c1ccc(I)cc1	-14%	·	?	11%	4%	-3%
Cc1ccc(C)c(Cn2nnc3c(=O)[nH]c(C4CCN(C(=O)c5ccco5)CC4)nc32)c1	21µM*	-5%	?	-10%	14%	-3%
Cc1cccn2c(CNCC3(c4ccccc4)CCCC3)c(C(=O)N3CCOCC3)nc12	13µM*	4%	10µM*	6%	3%	0%
CCCCCCCCN1C(=O)[C@H](CC(=O)N2CCSCC2)C[C@@]2(C(=O)OC)CCCCC=C12	?	0%	?	·	·	·
Fc1cc(NC(=S)NCc2ccc(CNC(=S)Nc3ccc(Cl)c(F)c3)cc2)ccc1Cl	?	-13%	13µM*	-2%	·	0%
Cc1nnc(NC(=O)c2ccc(S(=O)(=O)N3CCc4ccccc4C3)cc2)o1	?	-15%	?	-5%	11%	-16%
C[n+]1ccc(C(=O)N/N=C/c2ccco2)cc1	-3%	-14%	-10%	-20%	8%	-5%
O=C(CSc1nc(=O)n(Cc2ccco2)c2c1CCC2)NCc1ccc(F)cc1	-22%	·	-16%	-6%	0%	-4%
Cn1nc(C(C)(C)C)cc1C(=O)N1CCCC(C)(C(=O)NS(=O)(=O)C2CC2)C1 (stereo not drawn)	6.5µM*	4%	6.5µM*	·	·	·
COC(=O)[C@]12CCCCC=C1N(Cc1ccc(Cl)cc1Cl)C(=O)[C@H](CC(=O)NCCCCc1ccccc1)C2	?	3%	?	·	·	·
Cc1ccc(N(CC(=O)NCc2ccccc2)C(=O)c2csnn2)c(C)c1	-5%	-7%	-13%	-6%	0%	3%
COc1ccc(NC(=O)Nc2ccc(F)cc2F)cc1	9.2µM*	-17%	5.8µM*	-10%	3%	-7%
Cc1cccc(NC(=O)COc2cccc3c2CCN(C)C3=O)c1C	?	-2%	?	7%	9%	-3%
CCc1ccc(Cn2ncc3c(C(=O)O)cc(C)nc32)cc1	-13%	27µM*	-4%	-10%	·	·
COC(=O)C1=C(C)NC(=O)NC1c1ccc(OC)c(OC)c1 (stereo not drawn)	1%	-11%	-16%	·	·	·
